An excerpt weighted towards active compounds, which were near 2.8% of everything screened.
NSD2 HMT inh: NSD2 histone methyltransferase inhibitors, primary screen, biochemical, AlphaScreen, single concentration, set 2. Histone-lysine N-methyltransferase NSD2 (Homo sapiens), O96028. NSD2 peptide methylation, 120 min. inhibition, % at 12.5 µM. 0.54% of 310,000 active; in the data active = inhibition above about 50%
Target sequence (O96028 whole entry, looked up): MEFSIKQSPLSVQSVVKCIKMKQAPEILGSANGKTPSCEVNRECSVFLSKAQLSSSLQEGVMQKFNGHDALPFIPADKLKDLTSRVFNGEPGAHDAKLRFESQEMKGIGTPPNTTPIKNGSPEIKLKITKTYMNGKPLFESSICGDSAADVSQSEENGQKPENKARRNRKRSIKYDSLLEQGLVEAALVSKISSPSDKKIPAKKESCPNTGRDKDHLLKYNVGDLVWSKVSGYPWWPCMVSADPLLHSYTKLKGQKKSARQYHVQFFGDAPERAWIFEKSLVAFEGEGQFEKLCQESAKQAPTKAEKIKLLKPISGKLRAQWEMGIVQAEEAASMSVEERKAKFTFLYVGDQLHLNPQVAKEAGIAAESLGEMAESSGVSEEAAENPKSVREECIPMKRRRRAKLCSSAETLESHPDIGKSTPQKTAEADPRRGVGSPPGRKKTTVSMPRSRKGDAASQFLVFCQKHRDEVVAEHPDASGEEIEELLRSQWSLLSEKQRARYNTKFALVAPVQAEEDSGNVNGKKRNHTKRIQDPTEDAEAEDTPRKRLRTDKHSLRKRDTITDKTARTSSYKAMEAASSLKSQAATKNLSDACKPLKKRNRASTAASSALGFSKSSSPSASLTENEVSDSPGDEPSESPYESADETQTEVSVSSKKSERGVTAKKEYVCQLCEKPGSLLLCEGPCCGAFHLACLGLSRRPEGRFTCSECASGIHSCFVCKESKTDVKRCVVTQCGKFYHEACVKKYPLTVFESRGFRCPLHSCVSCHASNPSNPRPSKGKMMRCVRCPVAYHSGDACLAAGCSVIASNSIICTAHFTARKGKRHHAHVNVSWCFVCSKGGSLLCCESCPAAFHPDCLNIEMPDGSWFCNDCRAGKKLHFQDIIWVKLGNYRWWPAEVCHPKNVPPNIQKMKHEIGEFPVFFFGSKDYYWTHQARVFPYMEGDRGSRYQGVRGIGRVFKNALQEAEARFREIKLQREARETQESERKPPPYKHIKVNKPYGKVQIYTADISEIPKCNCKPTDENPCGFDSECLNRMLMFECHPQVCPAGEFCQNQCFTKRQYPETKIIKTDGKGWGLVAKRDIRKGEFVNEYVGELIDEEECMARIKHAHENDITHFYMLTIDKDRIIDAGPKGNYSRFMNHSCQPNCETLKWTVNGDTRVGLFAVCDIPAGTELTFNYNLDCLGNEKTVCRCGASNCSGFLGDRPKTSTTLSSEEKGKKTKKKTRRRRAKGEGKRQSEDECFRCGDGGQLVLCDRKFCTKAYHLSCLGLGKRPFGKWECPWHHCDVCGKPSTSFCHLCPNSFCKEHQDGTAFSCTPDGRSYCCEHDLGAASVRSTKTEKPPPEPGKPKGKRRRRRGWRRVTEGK
Shn3 3UTR inh: reduction of Shn3 3'UTR firefly luciferase signal, primary screen, Schnurri-3 inhibitor project, cell-based, Clone20 osteoblasts, set 2; Clone20 osteoblast Shn3 3'UTR firefly luciferase, 24 h; inhibition, % at 12.5 µM; 0.52% of 360,000 active; AID 588674, 2011;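 active = mean inhibition of at least 75% with every replicate also reaching 75%; inconclusive = mean inhibition at least 75% but some replicate below; inactive = mean inhibition below 75%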
PAX8 inh HTS: inhibitors of PAX8-driven TPO luciferase reporter, primary screen, RMG-I cells, single concentration; SteadyGlo, 24 h; inhibition, % at 12.6 µM; AID 652154, 2013; 1.2% of 360,000 active;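 active = mean replicate inhibition at least 60% with every replicate also reaching 60%; inconclusive = only one of the two criteria is met; inactive = mean below 60% and not all replicates reaching 60%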;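 also: luciferase light reporting Pax8 driven TPO promoter activity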
HIV Env fusion: inhibitors of HIV-1 Env-driven cell-cell fusion, primary screen, HeLa-JRFL effector, CEM21 target cells, luciferase. inhibition, % at 12.3 µM. 1.1% of 360,000 active. AID 651610, 2012;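 active = mean replicate inhibition score of at least 50 and every replicate individually at or above 50; inconclusive = only one of the two criteria met; inactive = mean below 50 and not all replicates reaching 50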
EBV LMP1 NFkB: EBV LMP1-driven NF-kappaB luciferase reporter inhibitors, primary screen, cell-based, luminescence, single point; inhibition, % at 12.5 µM; 0.69% of 350,000 active; LMP1-induced NF-kappaB luciferase reporter cells; AID 504558, 2011; in the data active = inhibition above about 41%; inconclusive = no clear call, values can overlap the other calls
Glyco luc inh: increase of ERlucT glycosylation luciferase signal, primary screen, N-linked glycosylation inhibitor project, D54 ERlucT cells, luminescence, set 2; D54 ERlucT glycosylation luciferase reporter, 24 h; percent of 100 nM tunicamycin response; reporter increase, % at 12.5 µM; 0.23% of 360,000 active; AID 588692, 2011;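 active = mean luciferase reporter signal, scaled so untreated is 0 and the glycosylation-blocking control 100, at or above a set limit in every replicate; inconclusive = mean reaches the limit but not every replicate does; inactive = mean below the limit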;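 also: luciferase carries N-glycosylation sites so blocking glycosylation raises the light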
Hits are given with their value; 0 = inactive; ? = inconclusive; - = no result shown; [ ] = another dose, or the depositor's remark.

SMILES	NSD2 HMT inh	Shn3 3UTR inh	PAX8 inh HTS	HIV Env fusion	EBV LMP1 NFkB	Glyco luc inh
COc1ccc(OC)c(-c2cc(C(=O)Nc3c(C)nn(Cc4ccc(Cl)cc4)c3C)no2)c1	0	0	-	87	0	0
CCC(=O)Nc1ccc2c(c1)OC[C@H](C)N(C(=O)COC)C[C@@H](C)[C@H](OC)CN(C)C2=O	-	-	0	0	-	-
COc1ccc(-c2ccccc2[C@H]2[C@@H]3C=CC[C@@H](C)[C@@H]3C(=O)N2Cc2ccccc2)cc1	-	0	0	126	0	0
O=C(C[C@@H]1CC[C@H]2[C@@H](COC[C@H](O)CN2Cc2ccccc2F)O1)NCc1ccccc1F	-	-	0	-	-	-
Cc1ccc(S(=O)(=O)N(C)C[C@H]2Oc3ccc(NC(=O)C4CCCCC4)cc3C(=O)N([C@H](C)CO)C[C@H]2C)cc1	-	0	0	0	0	45
Cc1ccc(S(=O)(=O)N(C)C[C@@H]2Oc3ccc(NS(=O)(=O)c4c(C)noc4C)cc3CC(=O)N([C@H](C)CO)C[C@@H]2C)cc1	-	-	0	61.7[16.7 µM]	-	-
CN(C)c1nc(C=C(C#N)C#N)c(Cl)n1-c1ccc(F)cc1	0	97	68	0	0	0
CCOc1ccccc1NS(=O)(=O)c1ccc(-c2cnc(C3CC3)o2)cc1	0	0	76.4	0	0	0
O=C1c2ccccc2C(=O)N1CC(O)CNc1ccc(Br)cc1 (stereo not given)	0	0	81.7	0	0	0
CO[C@H]1CN(C)C(=O)c2ccc(NC(=O)Nc3cc(F)ccc3F)cc2OC[C@H](C)N(C)C[C@H]1C	-	-	0	0	-	-
C[C@@H]1CN([C@H](C)CO)S(=O)(=O)c2ccc(C#CC3CCCC3)cc2O[C@H]1CN(C)C(=O)c1cccc(F)c1	-	-	-	0	-	-
Cc1ccc(S(=O)(=O)Nc2cccc3c2O[C@@H](CN(C)S(=O)(=O)c2ccccc2)[C@H](C)CN([C@H](C)CO)C3=O)cc1	-	-	0	0	-	-
Cn1cnc([N+](=O)[O-])c1S(=O)(=O)Oc1cccc2ccccc12	0	97	80	0	0	0
COc1cc(/C=N/NC(=O)c2ccc(-c3ccccc3)cc2)cc(OC)c1OC	0	0	79.6	0	0	32.7
C[C@H](O)C#Cc1cnc2c(c1)C(=O)N([C@H](C)CO)C[C@H](C)[C@H](CN(C)Cc1ccc(-c3ccccc3)cc1)O2	-	-	87	0	-	-
O=C(Nc1ccc(-c2nc3ccccc3o2)cc1)c1cc(-n2cnnc2)ccc1Cl	0	0	-	58	0	0
O=C(C[C@@H]1CC[C@H]2[C@@H](COC[C@H](O)CN2S(=O)(=O)c2ccccc2F)O1)NCc1ccccc1Cl	-	-	0	-	-	-
C[C@H](CO)N1C[C@H](C)[C@@H](CN(C)C(=O)Nc2ccc(-c3cccs3)cc2)OCc2cnnn2CCCC1=O	-	-	0	-	-	-
COc1ccc(NC(=O)c2noc3c2CCC3)cc1	0	0	0	0	0	0
CN(C)c1cccc2c1c(NS(=O)(=O)c1cn(C)cn1)nn2C	77.9	0	0	0	0	0
COc1cccc(C#Cc2cnc3c(c2)C(=O)N([C@@H](C)CO)C[C@@H](C)[C@@H](CN(C)C(=O)C2CCOCC2)O3)c1	-	-	0	0	-	-
C[C@H](CO)N1C[C@H](C)[C@H](CN(C)C(=O)Nc2ccc(C(F)(F)F)cc2)Oc2ccc(NC(=O)CCC(F)(F)F)cc2C1=O	-	-	0	-	-	-
C[C@H](CO)N1C[C@H](C)[C@H](CN(C)Cc2ccncc2)Oc2c(NC(=O)NC3CCCCC3)cccc2C1=O	-	-	0	0	-	-
Cc1cc(C)nc(Nc2nc(C(N)CCc3ccccc3)cs2)n1 (stereo not given)	0	0	0	74	-	0
O=C(CSc1n[nH]c(-c2ccccn2)n1)Nc1cccc(Cl)c1	0	92.3	-	-	0	0
SMILES	NSD2 HMT inh	Shn3 3UTR inh	PAX8 inh HTS	HIV Env fusion	EBV LMP1 NFkB	Glyco luc inh
CCOc1ncccc1C(=O)N1CCN(c2cccc(C)c2C)CC1	0	0	63.1	0	0	0
COc1cccc(C2=NOC(C(=O)NCc3ccccc3)C2)c1 (stereo not given)	0	0	-	0	0	?
COc1cccc(NC(=O)N(C)C[C@H]2Oc3cc(C#Cc4ccc(F)cc4)ccc3S(=O)(=O)N([C@@H](C)CO)C[C@H]2C)c1	-	-	-	0	-	-
CCCC(=O)Nc1ccc2c(c1)C(=O)N(C)[C@@H]1CC[C@@H](CC(=O)Nc3ccccc3)O[C@H]1CO2	-	-	0	0	-	-
CC1=CS(=O)(=O)CC1Sc1nc(C)n[nH]1 (stereo not given)	0	0	0	0	0	0
O=C(NC(=S)Nc1ccccc1[N+](=O)[O-])c1ccccc1	0	0	0	0	0	0
COc1ccc2c(c1)C(CC(C)=O)N(c1ccc(-c3cccs3)cc1)C(c1ccsc1)=C2 (stereo not given)	-	-	64	0	-	-
CC(C)NC(=O)Nc1ccc2c(c1)C(=O)N([C@H](C)CO)C[C@H](C)[C@@H](CN(C)Cc1ccncc1)OCCCC[C@@H](C)O2	-	-	0	0	-	-
COc1ccc(S(=O)(=O)N(C)C[C@@H]2Oc3ncc(-c4cc5ccccc5o4)cc3C(=O)N([C@H](C)CO)C[C@@H]2C)cc1	-	-	-	69[16.7 µM]	-	-
Oc1cccc2cc(Nc3ccccc3)cnc12	-	95	94	-	-	0
C/C(CCc1ccc2c(c1)OCO2)=N\NC(=O)c1ccccc1	-	0	0	0	0	0
CCOC(=O)CSc1nc(Cc2ccccc2)nc2ccccc12	0	0	0	56	0	0
Cc1ccccc1C(=O)O/N=C(\N)c1ccncc1	0	0	0	0	56	0
O=[N+]([O-])c1ccc(/C=N/Nc2cc(Cl)nc(-c3ccccc3)n2)cc1	0	0	-	-	84.8	0
CN(C)C(=O)c1ccc(-c2ccc([C@@H]3[C@H](CO)N4C(=O)CN(C(=O)C5CCCC5)C[C@@H]34)cc2)cc1	-	-	0	-	-	-
C[C@H](CO)N1C[C@H](C)[C@H](CN(C)C(=O)Nc2ccc(C(F)(F)F)cc2)OCCCC[C@H](C)Oc2ccc(NS(=O)(=O)c3ccc(F)cc3)cc2C1=O	-	-	72	59[16.7 µM]	-	-
CCS(=O)(=O)Nc1ccc2c(c1)C(=O)N(C)C[C@@H](OC)[C@H](C)CN(C(=O)C1CCC1)[C@@H](C)CO2	-	-	0	0	-	-
Oc1[nH]c2ccc(Br)cc2c1N=NC(=S)N1CCOCC1	-	97.1	91.2	0	0	0
CC(C)CC1C(=O)N(Cc2cn(CC3CCCCC3)nn2)CCS(=O)(=O)N1Cc1ccc(-c2ccc(Cl)c(Cl)c2)cc1 (stereo not given)	-	0	0	0	0	0
O=C(NC1CCCCC1)N1CC2(C1)[C@H](c1ccccc1)[C@@H](CO)N2CC1CC1	-	-	0	0	-	-

Compound activity as filed in PubChem BioAssay.
